About 1,700 (0.52%) of roughly 330,000 compounds were called active. No stated cut-off is given here; in the data, active means inhibition above about 50%; inactive means the rest. This excerpt belongs to a sample that is enriched for actives.
Test: inhibitors of induced NF-kB luciferase reporter, primary screen, TCR NF-kB activation inhibitor project, cell-based, luminescence, uHTS (AID 435003)
Conditions: at 4 µM, active compounds read high; NF-kB luciferase reporter unless noted

SMILES	inhibition
CNC(=O)O/N=C(\N)Cc1csc2ccc(Cl)cc12	-0.793% (inactive)
C[C@]12CCC3C(CC[C@H]4C[C@@H](O)CC[C@]34C)C1C[C@@H](O)[C@H]2O (stereo not given in full)	-3.46% (inactive)
O=C(c1cc2nc(-c3ccccc3)cc(-c3ccccc3)n2n1)N1CCC2(CC1)OCCO2	-2.97% (inactive)
O=C(NCC(c1cccnc1)N1CCN(c2ccccc2)CC1)Oc1ccccc1 (stereo not given)	10.4% (inactive)
CN1CCc2cc3c(cc2[C@H]1[C@@H]1OC(=O)c2c1ccc1c2OCO1)OCO3	5.76% [Jurkat, PMA/ionomycin-induced NF-kB luciferase reporter] (inactive)
Cc1cc2ccccn2c1C(C[N+](=O)[O-])c1c(F)cccc1Cl (stereo not given)	71.3% (active)
C[C@]12CCC3C(CC[C@H]4C[C@@H](O)CC[C@]34C)C1CC[C@@H]2O (stereo not given in full)	10.7% (inactive)
CCOC(=O)C1(Cc2ccc(Cl)cc2)CCN(C(C)CCn2cccn2)CC1 (stereo not given)	-3.65% (inactive)
CCCCCCCCCCCCn1ccc(=N)cc1	94.2% (active)
CCN(CC)P(=O)(Oc1cccc(C)c1)N(CC)CC	4.24% (inactive)
CCOc1ccc(-c2cc(C)[n+](CCN(CC)CC)c(-c3ccc(OCC)cc3)c2)cc1	72.8% (active)
C[C@]12CC[C@H](O)C[C@H]1CC[C@@H]1C2CC[C@]2(C)[C@@H](C3=CC(=O)OC3)[C@@H](O)C[C@]12O (stereo not given in full)	79.5% [Jurkat, PMA/ionomycin-induced NF-kB luciferase reporter] (active)
c1ccc(C2NCc3ccccc3-n3cccc32)cc1 (stereo not given)	10.4% (inactive)
Cc1nn(Cc2ccccc2Cl)c(Cl)c1C(=O)OC(C(=O)NC(N)=O)C(C)C (stereo not given)	11.3% (inactive)
CN1CCN(/N=C/c2c[nH]c3ccccc23)CC1	-15.1% (inactive)
COc1ccccc1C1=NCc2nnc(CSC)n2-c2ccc(Cl)cc21	-5.97% (inactive)
COC(=O)[C@@H]1C(OC(=O)c2ccccc2)CC2CCC1N2C (stereo not given in full)	-16.7% (inactive)
O=C(CCNS(=O)(=O)c1ccccc1)Nc1ccc(Cl)cc1C(=O)c1ccccc1	-5.78% (inactive)
Cc1cc(N2C(=O)C3CCCN3C2c2ccc(Cl)c(Cl)c2)no1 (stereo not given)	-12.8% (inactive)
COc1ccc(N2C(=O)/C(=C/c3ccco3)C(=O)NC2=S)cc1	1.64% (inactive)

— PubChem BioAssay AID435003 (Sanford-Burnham Center for Chemical Genomics, 2010)
